# According to PubChem BioAssay (NCATS):
# Records with an inconclusive call do not appear. Entries that show only a call come without a potency. Active and inactive are the calls of the source. Calls follow the shape of the dose curve; as a rule, active = well fitted curve in the direction sought with a large enough effect; inconclusive = small, poorly fitted or top-dose-only effect, or another doubt; inactive = no such curve, though single readings can be large; an effect the other way counts as inactive or inconclusive.
# Biological target: Calcium and integrin-binding protein 1 (Homo sapiens) (UniProt Q99828)
# Sequence (Q99828 whole entry, looked up): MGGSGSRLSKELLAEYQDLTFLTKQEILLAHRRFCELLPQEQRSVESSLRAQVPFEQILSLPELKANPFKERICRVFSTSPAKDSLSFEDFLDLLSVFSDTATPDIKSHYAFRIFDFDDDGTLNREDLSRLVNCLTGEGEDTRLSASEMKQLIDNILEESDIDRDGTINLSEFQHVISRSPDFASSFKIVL
# Assay: Primary qHTS for Identification of Calcium Integrin Binding Protein 1 (CIB1) Competitor (AID 1508620);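 also: GST tagged CIB1 binding a fluorescein labelled alphaIIb integrin peptide tracer; top concentration of the series differs between compounds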
# Details: CIB1-GST / FITC-alphaIIb peptide fluorescence polarization; series mostly up to 57.7 µM
# Outline: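 CIB1-GST (1 uM final) and compound incubated 15 min at room temperature before adding FITC-alphaIIb peptide tracer (100 nM final). Competition for binding read by fluorescence polarization (ex 480, em 540) after another 15 min at room temperature.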
row,Compound,Potency
1,FC(F)(F)c1ccc(C=Cc2nc(COc3ccc(CCCCn4ccnn4)cc3)co2)cc1,inactive
2,C[C@@H](O)[C@H]1C(=O)N2C(C(=O)OCOC(=O)C(C)(C)C)=C(SC3CN(C4=NCCS4)C3)[C@H](C)[C@H]12,inactive
3,CCC[C@@H](NC(=O)[C@@H]1[C@H]2CCC[C@@H]2CN1C(=O)[C@@H](NC(=O)[C@@H](NC(=O)c1cnccn1)C1CCCCC1)C(C)(C)C)C(=O)C(=O)NC1CC1,inactive
4,NS(=O)(=O)c1ccc(Nc2nc(OCC3CCCCC3)c3[nH]cnc3n2)cc1,inactive
5,COC(=O)Nc1ccc(-c2nc(N3CCOCC3)c3cnn(C4CCN(C(=O)OC)CC4)c3n2)cc1,inactive
6,C[C@@H]1[C@H](C)CC[C@]2(C(=O)O)CC[C@]3(C)C(=CC[C@@H]4[C@@]5(C)CC[C@H](O)C(C)(C)[C@H]5CC[C@]43C)[C@@H]12,inactive
7,C[C@@H]1O[C@@H](O[C@H]2CC[C@@]3(C)[C@H](CC[C@@H]4[C@H]3C[C@@H](O)[C@]3(C)[C@@H](C5=CC(=O)OC5)CC[C@]43O)C2)C[C@H](O)[C@@H]1O[C@H]1C[C@H](O)[C@H](O[C@H]2C[C@H](O)[C@@H](O)[C@@H](C)O2)[C@H](C)O1 (stereo in doubt),inactive
8,CC(C)N(CCCNC(=O)Nc1ccc(C(C)(C)C)cc1)C[C@H]1O[C@@H](n2cc(Br)c3c(N)ncnc32)[C@H](O)[C@H]1O,inactive
9,CNC(=O)c1ccc2c(C(=Nc3cccc(CN(C)C)c3)c3ccccc3)c(O)[nH]c2c1,inactive
10,CC1(C)C(N(O)C(=O)Nc2ccc(Cl)cc2)N(c2ccc(Cl)cc2)C(=O)N1CC(=O)NN=CC=Cc1ccc([N+](=O)[O-])o1 (configuration not stated),inactive
11,CCC(=O)N1CCN(c2ccc(-n3c(=O)ccc4cnc5ccc(-c6cnc7ccccc7c6)cc5c43)cc2C(F)(F)F)CC1,inactive
12,Cc1ccc2c(c1)c1c(n2CCc2ccc(C)nc2)CCN(C)C1,inactive
13,CC(C)(O)CC(=O)NCCn1ccc2ncnc(Nc3ccc(Oc4cccc(C(F)(F)F)c4)c(Cl)c3)c21,inactive
14,CCC=CC[C@H]1C(=O)CC[C@@H]1CC(=O)OC,inactive
15,CNc1nc(-c2ccc3c(N)n[nH]c3c2)cc(N2C[C@@H](C(=O)NC3CCCCC3)CC[C@@H]2C)n1,inactive
16,Nc1nc(Cl)nc2c1ncn2[C@@H]1O[C@H](CO)[C@@H](O)[C@H]1F,inactive
17,COc1ccc2c(c1)CC[C@H]1[C@@H]2CC[C@]2(C)[C@@H](NCCCCCCN3C(=O)C=CC3=O)CC[C@H]12,inactive
18,O=S(=O)(NCCNCC=Cc1ccc(Br)cc1)c1cccc2cnccc12,inactive

row,Compound,Potency
1,CC(=O)OCC(=O)[C@@]1(O)CC[C@H]2[C@@H]3CCC4=CC(=O)C=C[C@]4(C)[C@@H]3[C@@H](O)C[C@@]21C,inactive
2,CCCCCCOC(=O)N=C(N)c1ccc(NCc2nc3cc(C(=O)N(CCC(=O)OCC)c4ccccn4)ccc3n2C)cc1,inactive
3,COc1c(C)c2c(c(O)c1CC=C(C)CCC(=O)OCCN1CCOCC1)C(=O)OC2,inactive
4,O=C(Nc1cccc(Cl)c1)Nc1ncc(CCNc2ncnc3ccsc23)s1,inactive
5,CCCCn1c(=O)n(Cc2ccccc2F)c(=O)c2[nH]c(Cc3ccc(NC(C)=O)cc3)nc21,inactive
6,CC=C(C(=CC)c1ccc(O)cc1)c1ccc(O)cc1,inactive
7,NC1(C(=O)N[C@@H](CCO)c2ccc(Cl)cc2)CCN(c2ncnc3[nH]ccc23)CC1,inactive
8,CC(=O)O[C@]1(C(C)=O)CC[C@H]2[C@@H]3C=C(Cl)C4=CC(=O)[C@@H]5C[C@H]5[C@]4(C)[C@@H]3CC[C@@]21C,inactive
9,O=c1[nH]c(=O)n([C@H]2C[C@@H](O)[C@@H](CO)O2)cc1C(F)(F)F,inactive
10,Cc1nc(NC(=O)N2CCC[C@@H]2C(N)=O)sc1-c1csc(C(C)(C)C)n1,inactive
11,Oc1ccc(C=Cc2cc(O)cc(O)c2)cc1,inactive
12,CN1CC(=O)N2C(Cc3c([nH]c4ccccc34)[C@H]2c2ccc3c(c2)OCO3)C1=O (some centres not stated),inactive
13,C#C[C@]1(O)CC[C@H]2[C@H]3CCc4cc(OC)ccc4[C@H]3CC[C@@]21C,inactive
14,Cc1[nH]c(C=C2C(=O)Nc3ccc(S(=O)(=O)N(C)c4cccc(Cl)c4)cc32)c(C)c1C(=O)N1CCN(C)CC1,inactive
15,Cc1ccc(C(=O)N(CCCN)[C@@H](c2oc3cc(Cl)ccc3c(=O)c2Cc2ccccc2)C(C)C)cc1,inactive
16,N#CC(=C1Nc2ccccc2S1)c1ccnc(OCc2ccc(CN3CCOCC3)cc2)n1,inactive
17,Cc1ccc(C(=O)N(CCCN)[C@@H](c2nc3cc(Cl)ccc3c(=O)n2Cc2ccccc2)C(C)C)cc1,inactive
18,CN(C)c1ccccc1CN1CCCN(Cc2ccccc2N(C)C)C1c1ccncc1,inactive

# Tested on: not listed separately
# Assay: Primary qHTS for small molecule stabilizers of the endoplasmic reticulum resident proteome: Secreted ER Calcium Modulated Protein (SERCaMP) assay (AID 1508630); also: potency is read from the fitted curve at half-maximal effect
# Details: SH-SY5Y GLuc-SERCaMP (Gaussia luciferase released on ER calcium loss) secretion, thapsigargin, luminescence; series mostly up to 38.4 µM
# Outline: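 GLuc-SERCaMP-expressing SH-SY5Y cells, pretreated 16 h with compound, are challenged with thapsigargin to empty ER calcium stores; after 4 h, coelenterazine is added directly to the medium and luminescence is imaged.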
row,Compound,Potency
1,FC(F)(F)c1ccc(C=Cc2nc(COc3ccc(CCCCn4ccnn4)cc3)co2)cc1,inactive
2,C[C@@H](O)[C@H]1C(=O)N2C(C(=O)OCOC(=O)C(C)(C)C)=C(SC3CN(C4=NCCS4)C3)[C@H](C)[C@H]12,inactive
3,CCC[C@@H](NC(=O)[C@@H]1[C@H]2CCC[C@@H]2CN1C(=O)[C@@H](NC(=O)[C@@H](NC(=O)c1cnccn1)C1CCCCC1)C(C)(C)C)C(=O)C(=O)NC1CC1,inactive
4,NS(=O)(=O)c1ccc(Nc2nc(OCC3CCCCC3)c3[nH]cnc3n2)cc1,inactive
5,COC(=O)Nc1ccc(-c2nc(N3CCOCC3)c3cnn(C4CCN(C(=O)OC)CC4)c3n2)cc1,inactive
6,C[C@@H]1[C@H](C)CC[C@]2(C(=O)O)CC[C@]3(C)C(=CC[C@@H]4[C@@]5(C)CC[C@H](O)C(C)(C)[C@H]5CC[C@]43C)[C@@H]12,inactive
7,C[C@@H]1O[C@@H](O[C@H]2CC[C@@]3(C)[C@H](CC[C@@H]4[C@H]3C[C@@H](O)[C@]3(C)[C@@H](C5=CC(=O)OC5)CC[C@]43O)C2)C[C@H](O)[C@@H]1O[C@H]1C[C@H](O)[C@H](O[C@H]2C[C@H](O)[C@@H](O)[C@@H](C)O2)[C@H](C)O1 (stereo in doubt),inactive
8,CC(C)N(CCCNC(=O)Nc1ccc(C(C)(C)C)cc1)C[C@H]1O[C@@H](n2cc(Br)c3c(N)ncnc32)[C@H](O)[C@H]1O,inactive
9,CNC(=O)c1ccc2c(C(=Nc3cccc(CN(C)C)c3)c3ccccc3)c(O)[nH]c2c1,inactive
10,CC1(C)C(N(O)C(=O)Nc2ccc(Cl)cc2)N(c2ccc(Cl)cc2)C(=O)N1CC(=O)NN=CC=Cc1ccc([N+](=O)[O-])o1 (configuration not stated),inactive
11,CCC(=O)N1CCN(c2ccc(-n3c(=O)ccc4cnc5ccc(-c6cnc7ccccc7c6)cc5c43)cc2C(F)(F)F)CC1,inactive
12,Cc1ccc2c(c1)c1c(n2CCc2ccc(C)nc2)CCN(C)C1,inactive
13,CC(C)(O)CC(=O)NCCn1ccc2ncnc(Nc3ccc(Oc4cccc(C(F)(F)F)c4)c(Cl)c3)c21,inactive
14,CCC=CC[C@H]1C(=O)CC[C@@H]1CC(=O)OC,inactive
15,CNc1nc(-c2ccc3c(N)n[nH]c3c2)cc(N2C[C@@H](C(=O)NC3CCCCC3)CC[C@@H]2C)n1,inactive
16,Nc1nc(Cl)nc2c1ncn2[C@@H]1O[C@H](CO)[C@@H](O)[C@H]1F,inactive
17,COc1ccc2c(c1)CC[C@H]1[C@@H]2CC[C@]2(C)[C@@H](NCCCCCCN3C(=O)C=CC3=O)CC[C@H]12,inactive
18,O=S(=O)(NCCNCC=Cc1ccc(Br)cc1)c1cccc2cnccc12,inactive

row,Compound,Potency
1,CC(=O)OCC(=O)[C@@]1(O)CC[C@H]2[C@@H]3CCC4=CC(=O)C=C[C@]4(C)[C@@H]3[C@@H](O)C[C@@]21C,inactive
2,CCCCCCOC(=O)N=C(N)c1ccc(NCc2nc3cc(C(=O)N(CCC(=O)OCC)c4ccccn4)ccc3n2C)cc1,inactive
3,COc1c(C)c2c(c(O)c1CC=C(C)CCC(=O)OCCN1CCOCC1)C(=O)OC2,inactive
4,O=C(Nc1cccc(Cl)c1)Nc1ncc(CCNc2ncnc3ccsc23)s1,inactive
5,CCCCn1c(=O)n(Cc2ccccc2F)c(=O)c2[nH]c(Cc3ccc(NC(C)=O)cc3)nc21,inactive
6,CC=C(C(=CC)c1ccc(O)cc1)c1ccc(O)cc1,inactive
7,NC1(C(=O)N[C@@H](CCO)c2ccc(Cl)cc2)CCN(c2ncnc3[nH]ccc23)CC1,inactive
8,CC(=O)O[C@]1(C(C)=O)CC[C@H]2[C@@H]3C=C(Cl)C4=CC(=O)[C@@H]5C[C@H]5[C@]4(C)[C@@H]3CC[C@@]21C,inactive
9,O=c1[nH]c(=O)n([C@H]2C[C@@H](O)[C@@H](CO)O2)cc1C(F)(F)F,inactive
10,Cc1nc(NC(=O)N2CCC[C@@H]2C(N)=O)sc1-c1csc(C(C)(C)C)n1,inactive
11,Oc1ccc(C=Cc2cc(O)cc(O)c2)cc1,inactive
12,CN1CC(=O)N2C(Cc3c([nH]c4ccccc34)[C@H]2c2ccc3c(c2)OCO3)C1=O (some centres not stated),inactive
13,C#C[C@]1(O)CC[C@H]2[C@H]3CCc4cc(OC)ccc4[C@H]3CC[C@@]21C,inactive
14,Cc1[nH]c(C=C2C(=O)Nc3ccc(S(=O)(=O)N(C)c4cccc(Cl)c4)cc32)c(C)c1C(=O)N1CCN(C)CC1,inactive
15,Cc1ccc(C(=O)N(CCCN)[C@@H](c2oc3cc(Cl)ccc3c(=O)c2Cc2ccccc2)C(C)C)cc1,inactive
16,N#CC(=C1Nc2ccccc2S1)c1ccnc(OCc2ccc(CN3CCOCC3)cc2)n1,1490 nM (active)
17,Cc1ccc(C(=O)N(CCCN)[C@@H](c2nc3cc(Cl)ccc3c(=O)n2Cc2ccccc2)C(C)C)cc1,inactive
18,CN(C)c1ccccc1CN1CCCN(Cc2ccccc2N(C)C)C1c1ccncc1,inactive
